In PubChem BioAssay (Tox21) one finds Potency, activity change, negative = inhibition and activity, negative = inhibition data, which are given here for 30 compounds.

SMILES strings stand for the structures. Results filed as inconclusive are left out. Active and inactive are the calls of the source. Calls come from the whole dose curve.

In assay [1] the target is Acetylcholinesterase (Homo sapiens) (UniProt P22303). Description: Acetylcholinesterase (AChE) small molecule antagonists: colormetric cell-based qHTS assay (AID 1347395). Note: nearly all actives have a fitted effect of over 30% in size. Note: potency is the fitted concentration of half-maximal effect. The method, boiled down: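 Colorimetric read-out: DTNB detects thiocholine released when cellular AChE in SH-SY5Y cells hydrolyses acetylthiocholine. Cells attached overnight, received compound for 30 min at 37 C, then substrate mix for 90 min at 37 C.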
Chain of Acetylcholinesterase (Homo sapiens) (P22303 whole entry, looked up): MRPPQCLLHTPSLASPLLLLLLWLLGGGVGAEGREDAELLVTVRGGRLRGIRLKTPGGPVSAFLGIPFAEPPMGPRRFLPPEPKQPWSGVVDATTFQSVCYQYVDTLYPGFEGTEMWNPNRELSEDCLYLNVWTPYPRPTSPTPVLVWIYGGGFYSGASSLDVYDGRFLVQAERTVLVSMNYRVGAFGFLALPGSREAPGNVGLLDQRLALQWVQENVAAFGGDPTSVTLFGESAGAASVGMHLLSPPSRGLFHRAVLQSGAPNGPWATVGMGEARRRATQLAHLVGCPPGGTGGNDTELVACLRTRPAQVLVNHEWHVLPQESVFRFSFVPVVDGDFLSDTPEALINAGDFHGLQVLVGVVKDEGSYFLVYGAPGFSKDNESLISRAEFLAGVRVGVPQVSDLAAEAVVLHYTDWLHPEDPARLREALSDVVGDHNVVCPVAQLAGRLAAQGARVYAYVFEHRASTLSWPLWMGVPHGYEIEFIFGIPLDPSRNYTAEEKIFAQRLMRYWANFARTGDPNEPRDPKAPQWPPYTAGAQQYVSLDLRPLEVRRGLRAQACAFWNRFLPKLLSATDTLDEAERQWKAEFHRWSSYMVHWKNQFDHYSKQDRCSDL

The target is the same in assay [2]. Description: Acetylcholinesterase (AChE) small molecule antagonists: enzyme-based qHTS assay (AID 1347397). Note: nearly all actives have a fitted effect of over 55% in size. Note: potency is the fitted concentration of half-maximal effect. The note with it: Potency: AChE enzyme activity inhibition; outcome: AChE enzyme activity inhibition. The method, boiled down:
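Enzyme inhibition was scored from DTNB-detected thiocholine formed by recombinant human AChE acting on acetylthiocholine. The 30 min compound preincubation and 10 min substrate reaction were both run at room temperature, with DMSO as vehicle control.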

Assay [3] shares this target. Put plainly: Acetylcholinesterase (AChE) small molecule antagonists: fluorescence cell-based qHTS assay (AID 1347398). Note: nearly all actives have a fitted effect of over 50% in size. Note: potency is the fitted concentration of half-maximal effect. Conditions: Potency: AChE activity; outcome: AChE activity. Summed up: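 Endogenous acetylcholinesterase of SH-SY5Y neuroblastoma cells is measured in situ. After overnight attachment and 30 min compound exposure, cells receive acetylthiocholine and Thiolite Green; fluorescence is read after 40 min at room temperature.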

Assay [4] shares this target. Description: Acetylcholinesterase (AChE) small molecule antagonists: enzyme-based qHTS assay with human liver microsomes (AID 1347399). Note: nearly all actives have a fitted effect of over 60% in size. The note with it: Potency: qHTS inhibition; outcome: qHTS inhibition. Summed up:
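Recombinant human AChE (50 mU/mL in the enzyme mix) and human liver microsomes (0.25 mg/mL final) were preincubated with compound and NADPH (0.25 mg/mL final) for 30 min at 37 C. Acetylthiocholine/DTNB was then added; thiocholine was read colorimetrically after 10 min at room temperature.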
% is set by controls: 0 for no effect and ±100 for the full control effect.

With `CC(=O)OCC(=O)[C@H]1CC[C@H]2[C@@H]3CCC4=CC(=O)CC[C@]4(C)[C@H]3CC[C@]12C`, the Potency result in assay [1], in assay [2], in assay [3] and in assay [4] was “inactive” throughout.

Consider `Cc1nc2ccc(Cl)cc2[nH]1`, for which the Potency entry in assay [1], in assay [2] and in assay [4] was “inactive” in each case. Moreover, the Potency in assay [3] was 25.1 µM (active).

`C=C(C)C(=O)OCCN(CC)CC`: the Potency result in assay [1], in assay [2], in assay [3] and in assay [4] was “inactive” throughout.

Consider `CCCc1nc(C)c2c(=O)[nH]c(-c3cc(S(=O)(=O)N4CCN(CC)CC4)ccc3OCC)nn12`, for which the Potency entry in assay [1], in assay [2], in assay [3] and in assay [4] was “inactive” in each case.

For `O=C(Nc1cccc(C2=NCCN2)c1)Nc1cccc(C2=NCCN2)c1`, the figures for the Potency in assay [1], in assay [2] and in assay [3] were 3.79 µM (active), 10.7 µM (active) and 2.13 µM (active), respectively. The activity change, negative = inhibition in assay [4] is -3.93% [at 23.6 µM] (inactive).

Take `CC(O)CN(CCN(CC(C)O)CC(C)O)CC(C)O` (stereo not given): the Potency entry in assay [1], in assay [2], in assay [3] and in assay [4] was “inactive” each time.

In the case of `O=c1[nH]c2ccccc2c(=O)n1CCCl`, the Potency entry in assay [1], in assay [2], in assay [3] and in assay [4] was “inactive” each time.

Turning to `CC(C)(CO)CO`, the Potency result in assay [1], in assay [2], in assay [3] and in assay [4] was “inactive” each time.

For the compound `O=C(O)c1[nH]n(-c2ccc(S(=O)(=O)O)cc2)c(=O)c1N=Nc1ccc(S(=O)(=O)O)cc1`, the Potency result in assay [1], in assay [2], in assay [3] and in assay [4] was “inactive” each time.

In the case of `O=S1(=O)CC=CC1`, the Potency result in assay [1], in assay [2], in assay [3] and in assay [4] was “inactive” in each case.

On to `O=C1CCCCCN1SSN1CCCCCC1=O`, for which the Potency result in assay [1], in assay [2], in assay [3] and in assay [4] was “inactive” throughout.

On to `COc1cccc2c1C(=O)c1c(O)c3c(c(O)c1C2=O)C[C@@](O)(C(=O)CO)C[C@@H]3O[C@H]1C[C@H](N)[C@H](O)[C@H](C)O1`, for which the Potency in assay [1] is 8.71 µM (active). Besides, the Potency result in assay [2], in assay [3] and in assay [4] was “inactive” in each case.

`O=C(O)CN(CCCN(CC(=O)O)CC(=O)O)CC(=O)O`: the activity, negative = inhibition in assay [1] is 0.786% [at 23.6 µM] (inactive). The results for the activity change, negative = inhibition in assay [2], in assay [3] and in assay [4] were 4.89% [at 23.6 µM] (inactive), 3.08% [at 23.8 µM] (inactive) and 1.21% [at 23.6 µM] (inactive), respectively.

Turning to `CCN(CCC#N)c1ccccc1`, the Potency result in assay [1], in assay [2], in assay [3] and in assay [4] was “inactive” each time.

For `CCCCOC(=O)CCS`, the Potency result in assay [1], in assay [2], in assay [3] and in assay [4] was “inactive” in each case.

Turning to `CC(C[N+](C)(C)C)OC(N)=O` (stereo not given), the Potency entry in assay [1], in assay [2], in assay [3] and in assay [4] was “inactive” throughout.

Regarding `O=C(c1ccc(O)cc1)c1ccc(Cl)cc1`, the Potency result in assay [1], in assay [2], in assay [3] and in assay [4] was “inactive” in each case.

Take `CCN(Cc1ccccc1)c1ccccc1`: the Potency result in assay [1], in assay [2], in assay [3] and in assay [4] was “inactive” each time.

Regarding `CC(C)(O)c1ccc(CNC(=O)c2cccnc2Oc2ccc3nonc3c2)cc1`, the Potency entry in assay [1], in assay [2], in assay [3] and in assay [4] was “inactive” in each case.

In the case of `CC(=O)OC[C@H]1O[C@@H](n2ncc(=O)[nH]c2=O)[C@H](OC(C)=O)[C@@H]1OC(C)=O`, the Potency entry in assay [1], in assay [2], in assay [3] and in assay [4] was “inactive” throughout.

Turning to `C[n+]1ccn(CCO)c1`, the Potency entry in assay [1], in assay [2], in assay [3] and in assay [4] was “inactive” throughout.

Consider `COC(=O)CCCC(=O)OC`, for which the Potency entry in assay [1], in assay [2], in assay [3] and in assay [4] was “inactive” each time.

`CSc1ccc(O)cc1C`: the Potency result in assay [1], in assay [2], in assay [3] and in assay [4] was “inactive” in each case.

Turning to `COC(CC(C)CCCC(C)(C)O)OC` (stereo not given), the Potency entry in assay [1], in assay [2], in assay [3] and in assay [4] was “inactive” each time.

`Cc1cc(C)c(O)c(C)c1`: the Potency entry in assay [1], in assay [2], in assay [3] and in assay [4] was “inactive” throughout.

With `Nc1ncnc2c1ncn2[C@@H]1O[C@H](COP(=O)(O)O)[C@@H](O)[C@H]1O`, the Potency result in assay [1], in assay [2], in assay [3] and in assay [4] was “inactive” in each case.

Take `CCC(C)Nc1ccc(NC(C)CC)cc1` (stereo not given): the Potency result in assay [1], in assay [2] and in assay [4] was “inactive” throughout. The Potency in assay [3] was 40.7 µM (active).

On to `CC(C)CCCCCOC(=O)CCCCC(=O)OCCCCCC(C)C`, for which the Potency entry in assay [1], in assay [2], in assay [3] and in assay [4] was “inactive” throughout.

Regarding `O=C(CN1CCNCC1)NC1CCCCC1`, the Potency entry in assay [1], in assay [2], in assay [3] and in assay [4] was “inactive” throughout.

Regarding `NCCCC[C@H](N[C@@H](CCc1ccccc1)C(=O)O)C(=O)N1CCC[C@H]1C(=O)O`, the Potency result in assay [1], in assay [2], in assay [3] and in assay [4] was “inactive” in each case.
